The campaign covered roughly 5,500 compounds. About 2,000 (36%) were called active. Roughly 18% stayed inconclusive and do not appear here. No stated cut-off is given here; in the data, active means normalized growth mostly below about 0.91 (no sharp cut-off); inconclusive means no clear call, values can overlap the other calls; inactive means mostly above about 0.92. This is one part of the list.
Assay: chemical genetic growth profiling, strain panel (AID 1159580);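 further: tested at 20 µM; growth read once vehicle control cultures reached saturation at 30 °C; 1 = growth at the plate median or of vehicle wells; lower values mean less growth of the strain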
Conditions: S. cerevisiae deletion strains, growth OD

Measured: normalized growth

C#CCn1c(=O)c2c(ncn2C)n(C)c1=O
inactive: locus YAL013W, strain DEP1, hits give low values 0.982 | locus YAL040C, strain CLN3, hits give low values 1.01 | locus YCL061C, strain MRC1 (second series), hits give low values 1.01 | locus YDR150W, strain NUM1, hits give low values 0.999 | locus YDR363W, strain ESC2, hits give low values 0.989 | locus YER002W, strain NOP16, hits give low values 0.997 | locus YGR078C, strain PAC10, hits give low values 1.01 | locus YGR229C, strain SMI1, hits give low values 1.03 | locus YJR075W, strain HOC1, hits give low values 0.994 | locus YMR263W, strain SAP30, hits give low values 0.995 | locus YMR307W, strain GAS1, hits give low values 1.01 | locus YNL175C, strain NOP13, hits give low values 0.998 | locus YNL197C, strain WHI3, hits give low values 0.977 | locus YNL224C, strain SQS1, hits give low values 1.01 | locus YNL322C, strain KRE1, hits give low values 0.987 | locus YOR083W, strain WHI5 (second series), hits give low values 0.965 | locus YPL241C, strain CIN2, hits give low values 1

— PubChem BioAssay AID1159580 (chemical genetic matrix, 2015)
